Source: PubChem BioAssay (NCI)
About 83,000 compounds went through this panel and 20% of them were active in at least one assay; those are over-represented in the sample as a whole.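 Compound tested at a single concentration for 48 hours in 96-well plates; a percent growth value below 10 was scored as active.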 Values without a mark were called inactive. Calls of active or inactive are those of the source.

test system: HCC-2998 colon; experiment: NCI-60 one-dose screen, 48 h (100 = growth as untreated, 0 = no growth, -100 = all killed); settings: 10 µM

Compound | growth
CSc1ccc2c(c1)C(N1CCN(C)CC1)Cc1ccccc1S2 (configuration not stated) | -39.2% (active)
CCCCCCCCCCCCCCCCCN | 126%
S=c1[nH]nc(Cc2ccccc2)c(=S)[nH]1 | 103%
N#C/C(=C1C=C/C(=N\O)C(Cl)=C\1)c1ccccc1 | 89.7%
BrC/C=C/C[P+](c1ccccc1)(c1ccccc1)c1ccccc1 | 71.9%
O=C(/C(=C/c1ccccc1)CBr)c1ccccc1 | 108%
Cc1cc(NCCCN(C)C)c2ccc3c(ccc4c(NCCCN(C)C)cc(C)nc43)c2n1 | -66.1% (active)
Nc1ccc2cc(Br)c3ccccc3c2c1 | 47.7%
CN(C)CCC(=O)c1c[nH]c2ccccc12 | 115%
Cc1cnc(/C=N\NC(N)=S)c2cccc(N)c12 | -39.3% (active)
O=c1[nH]cc(F)c(=O)[nH]1 | 18.9%
COc1cc(C(C)(C)C)cc(OC)c1C(O)(c1c(OC)cc(C(C)(C)C)cc1OC)c1c(OC)cc(C(C)(C)C)cc1OC | -91.9% (active)
